From PubChem BioAssay (NCATS)
Values joined by “and” are separate entries in the source; they are usually repeats but may differ in a detail not shown here. Equal values may be shown once. Records with an inconclusive call do not appear. Active and inactive are the calls of the source. Unless noted, calls come from the whole dose curve; as a rule, active = well fitted curve in the direction sought with a large enough effect; inconclusive = small, poorly fitted or top-dose-only effect, or another doubt; inactive = no such curve, though single readings can be large; an effect the other way counts as inactive or inconclusive.

Assays:
[1] = qHTS for differential inhibitors of proliferation of Plasmodium falciparum line 7G8 (AID 1815);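 note: potency is the fitted concentration of half-maximal effect; parasite growth measured after three days of incubation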
[2] = molecular target: Glutathione peroxidase 1 (Homo sapiens) (UniProt P07203); assay: Primary qHTS Assay for Inhibitors of Recombinant Selenoprotein Glutathione Peroxidase 1 (GPX1) (AID 1845191); note: nearly all actives have a fitted effect of over 65% in size
Method in brief: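 NADPH consumption tracked by fluorescence at 340/450 nm between t=0 and t=15 min, room temperature. Final mix: 10 nM GPX1, 100 nM glutathione reductase, 1 mM GSH, 0.5 mM NADPH, 0.5 mM cumene hydroperoxide, 0.01% BSA; 30 min compound–enzyme preincubation.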

CP191 = assay: qHTS profiling for inhibitors of Plasmodium falciparum proliferation (AID 504749); note: nearly all actives have a fitted effect of over 60% in size; note: potency is the fitted concentration of half-maximal effect; conditions: P. falciparum in erythrocytes, SYBR Green DNA, 72 h; series mostly up to 28.7 µM
Method in brief: (§1)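 In a 72 h erythrocytic culture (37 C, humidified, 5% CO2) at 2.5% hematocrit and 0.3% starting parasitemia, compounds were tested; SYBR Green I in detergent lysis buffer stained parasite DNA overnight.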

CP291 = assay: as above; conditions: P. falciparum in erythrocytes, SYBR Green DNA, 72 h; series mostly up to 28.7 µM
Method in brief: as §1

DIV17 = assay: as above; conditions: P. falciparum in erythrocytes, SYBR Green DNA, 72 h; series mostly up to 28.7 µM
Method in brief: as §1

Dd2 = assay: as above; conditions: P. falciparum in erythrocytes, SYBR Green DNA, 72 h; series mostly up to 28.7 µM
Method in brief: as §1

GB4 = assay: as above; conditions: P. falciparum in erythrocytes, SYBR Green DNA, 72 h; series mostly up to 28.7 µM
Method in brief: as §1

HB3 = assay: as above; conditions: P. falciparum in erythrocytes, SYBR Green DNA, 72 h; series mostly up to 28.7 µM
Method in brief: as §1

ICS = assay: as above; conditions: P. falciparum in erythrocytes, SYBR Green DNA, 72 h; series mostly up to 28.7 µM
Method in brief: as §1

P93_24 = assay: as above; conditions: P. falciparum in erythrocytes, SYBR Green DNA, 72 h; series mostly up to 28.7 µM
Method in brief: as §1

PC26 = assay: as above; conditions: P. falciparum in erythrocytes, SYBR Green DNA, 72 h; series mostly up to 28.7 µM
Method in brief: as §1

TAB113 = assay: as above; conditions: P. falciparum in erythrocytes, SYBR Green DNA, 72 h; series mostly up to 28.7 µM
Method in brief: as §1

TAB165 = assay: as above; conditions: P. falciparum in erythrocytes, SYBR Green DNA, 72 h; series mostly up to 28.7 µM
Method in brief: as §1

[3] = molecular target: Androgen receptor (Homo sapiens) (UniProt P10275); assay: qHTS assay for small molecule agonists of androgen receptor signaling (AID 588515; active = well fitted curve in the direction sought with a large enough effect in the signal ratio, with a control signal flat; the % refers to the signal ratio; note: % is set by controls: 0 for no effect and ±100 for the full control effect); conditions: AR-UAS-bla HEK293, beta-lactamase ratio, agonist 16 h; active compounds read high
Method in brief: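 Stimulation of an AR-responsive β-lactamase reporter in GripTite HEK293 cells was measured after 16 h compound exposure at 37 °C, via CCF4 fluorescence after 2 h RT. EC50 from Hill fits, normalized to R1881 at 30 nM.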

[4] = molecular target: Androgen receptor (Homo sapiens) (UniProt P10275); assay: qHTS assay for small molecule antagonists of androgen receptor signaling (AID 588516; active = well fitted curve in the direction sought with a large enough effect in the signal ratio, with a control signal flat, not every such curve was filed as active; the % refers to the signal ratio; note: % is set by controls: 0 for no effect and ±100 for the full control effect)
Method in brief: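 HEK293 AR-UAS-bla cells, 10% dialyzed FBS medium; cpd titration + R1881 10 nM final, 16 h 37 C; CCF4 2 h RT; FRET ratio; IC50/efficacy via Hill fit.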

[5] = molecular target: Glucocorticoid receptor (Homo sapiens) (UniProt P04150); assay: GR-EFC Redistribution (AID 451; calls by dose curve; note: potency is the fitted concentration of half-maximal effect); conditions: CHO-K1 GR-EFC translocation, beta-gal luminescence, 2 h
Method in brief: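 Translocation of GR-ED fusion to nuclear EA restores b-gal, read by luminescence after 1 h room-temperature detection. Engineered CHO-K1 biosensor cells, 1,000/well, exposed 2 h at 37 C to titrations up to 46 uM final.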

ATS95 = assay: qHTS profiling for inhibitors of Plasmodium falciparum proliferation (AID 504749); note: nearly all actives have a fitted effect of over 60% in size; note: potency is the fitted concentration of half-maximal effect; conditions: P. falciparum in erythrocytes, SYBR Green DNA, 72 h; series mostly up to 28.7 µM
Method in brief: as §1

CP215 = assay: as above; conditions: P. falciparum in erythrocytes, SYBR Green DNA, 72 h; series mostly up to 28.7 µM
Method in brief: as §1

W2 = assay: as above; conditions: P. falciparum in erythrocytes, SYBR Green DNA, 72 h; series mostly up to 12.8 µM
Method in brief: as §1

[6] = molecular target: 3',5'-cyclic-AMP phosphodiesterase 4B (Homo sapiens) (UniProt Q07343); assay: qHTS Assay for Inhibitors of PDE-IV (AID 607; active = well fitted activation curve with a large enough effect in the main read-out, with a control signal flat, not every such curve was filed as active; note: % of control where 0% means no effect)
Method in brief: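 The readout is membrane depolarisation from a cAMP-sensing CNG channel, detected with a potential dye at ex 535/em 590. Cells were HEK293-derived (endogenous PDE-IV) at 1000 cells/well, titrated up to 22.9 uM final.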

Androgen receptor (Homo sapiens), sequence (P10275 whole entry, looked up): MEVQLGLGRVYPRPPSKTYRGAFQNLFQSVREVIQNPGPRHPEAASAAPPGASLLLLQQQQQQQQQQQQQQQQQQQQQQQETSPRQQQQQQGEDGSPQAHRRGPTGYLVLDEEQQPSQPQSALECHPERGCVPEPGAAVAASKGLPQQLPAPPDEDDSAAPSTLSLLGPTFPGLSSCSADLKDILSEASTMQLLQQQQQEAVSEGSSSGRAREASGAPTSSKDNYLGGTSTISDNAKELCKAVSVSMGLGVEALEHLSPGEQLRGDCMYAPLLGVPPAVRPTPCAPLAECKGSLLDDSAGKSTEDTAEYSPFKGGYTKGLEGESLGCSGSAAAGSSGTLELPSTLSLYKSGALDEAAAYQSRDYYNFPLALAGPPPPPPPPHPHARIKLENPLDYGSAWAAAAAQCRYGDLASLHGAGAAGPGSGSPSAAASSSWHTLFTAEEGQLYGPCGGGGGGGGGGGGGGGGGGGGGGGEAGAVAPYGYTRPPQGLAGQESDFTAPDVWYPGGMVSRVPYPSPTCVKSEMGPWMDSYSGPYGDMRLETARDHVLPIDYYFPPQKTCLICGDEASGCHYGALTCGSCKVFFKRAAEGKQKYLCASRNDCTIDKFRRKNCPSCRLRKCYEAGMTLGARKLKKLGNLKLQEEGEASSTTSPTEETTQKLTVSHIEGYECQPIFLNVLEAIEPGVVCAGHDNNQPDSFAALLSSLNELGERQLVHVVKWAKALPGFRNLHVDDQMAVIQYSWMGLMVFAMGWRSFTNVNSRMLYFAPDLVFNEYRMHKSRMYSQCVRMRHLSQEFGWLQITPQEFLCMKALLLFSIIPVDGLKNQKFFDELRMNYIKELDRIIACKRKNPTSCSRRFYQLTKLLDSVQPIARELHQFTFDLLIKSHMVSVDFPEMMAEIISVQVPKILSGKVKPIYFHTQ
Glucocorticoid receptor (Homo sapiens), sequence (P04150 whole entry, looked up, the tested form may be a part): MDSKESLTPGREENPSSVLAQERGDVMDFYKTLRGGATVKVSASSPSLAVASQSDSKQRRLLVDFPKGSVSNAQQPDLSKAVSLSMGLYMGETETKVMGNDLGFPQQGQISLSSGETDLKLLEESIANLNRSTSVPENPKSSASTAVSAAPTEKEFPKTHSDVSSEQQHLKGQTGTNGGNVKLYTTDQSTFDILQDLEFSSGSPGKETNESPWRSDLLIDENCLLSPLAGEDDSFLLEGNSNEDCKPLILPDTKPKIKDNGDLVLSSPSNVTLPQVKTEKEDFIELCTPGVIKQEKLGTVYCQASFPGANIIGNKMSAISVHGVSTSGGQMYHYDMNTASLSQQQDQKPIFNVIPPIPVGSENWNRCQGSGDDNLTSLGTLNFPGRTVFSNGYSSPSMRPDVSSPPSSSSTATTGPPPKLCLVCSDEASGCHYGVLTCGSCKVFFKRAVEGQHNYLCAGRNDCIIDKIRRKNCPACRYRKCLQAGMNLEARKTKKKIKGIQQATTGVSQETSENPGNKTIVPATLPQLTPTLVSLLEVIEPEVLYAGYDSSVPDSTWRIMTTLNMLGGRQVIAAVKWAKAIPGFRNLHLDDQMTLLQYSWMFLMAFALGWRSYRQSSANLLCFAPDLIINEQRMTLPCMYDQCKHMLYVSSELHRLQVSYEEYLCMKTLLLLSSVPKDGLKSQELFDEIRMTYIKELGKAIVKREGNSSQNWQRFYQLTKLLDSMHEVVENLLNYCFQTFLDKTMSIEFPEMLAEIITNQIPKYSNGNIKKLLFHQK
3',5'-cyclic-AMP phosphodiesterase 4B (Homo sapiens), sequence (Q07343 whole entry, looked up): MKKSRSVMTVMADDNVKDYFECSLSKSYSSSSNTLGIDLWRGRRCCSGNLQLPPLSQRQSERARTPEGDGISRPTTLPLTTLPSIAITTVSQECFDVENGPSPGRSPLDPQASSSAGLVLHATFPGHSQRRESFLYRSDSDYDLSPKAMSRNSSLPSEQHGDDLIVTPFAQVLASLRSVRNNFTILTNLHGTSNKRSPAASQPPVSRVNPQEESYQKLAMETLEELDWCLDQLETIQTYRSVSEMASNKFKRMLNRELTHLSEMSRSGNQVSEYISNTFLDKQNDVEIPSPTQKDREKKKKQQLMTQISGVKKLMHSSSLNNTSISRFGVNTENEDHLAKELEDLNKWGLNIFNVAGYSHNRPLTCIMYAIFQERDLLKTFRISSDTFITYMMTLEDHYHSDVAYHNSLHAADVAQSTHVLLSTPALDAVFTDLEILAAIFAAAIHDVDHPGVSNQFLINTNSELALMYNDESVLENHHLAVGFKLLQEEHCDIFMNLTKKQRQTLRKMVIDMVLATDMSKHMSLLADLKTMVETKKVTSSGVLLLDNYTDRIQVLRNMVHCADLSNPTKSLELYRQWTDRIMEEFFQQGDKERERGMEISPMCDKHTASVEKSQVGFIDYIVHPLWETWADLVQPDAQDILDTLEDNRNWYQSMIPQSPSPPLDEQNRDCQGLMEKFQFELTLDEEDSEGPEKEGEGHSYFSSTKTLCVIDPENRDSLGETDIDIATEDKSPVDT
Glutathione peroxidase 1 (Homo sapiens), sequence (P07203 whole entry, looked up): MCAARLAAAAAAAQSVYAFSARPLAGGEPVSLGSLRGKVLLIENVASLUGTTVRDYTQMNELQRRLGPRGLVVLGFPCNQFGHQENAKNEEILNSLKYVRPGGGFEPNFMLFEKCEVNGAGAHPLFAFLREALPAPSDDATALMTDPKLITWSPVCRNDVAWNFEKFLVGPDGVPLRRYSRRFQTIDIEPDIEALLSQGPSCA

CN1C[C@H](C(=O)N[C@]2(C)O[C@@]3(O)C4CCCN4C(=O)[C@H](Cc4ccccc4)N3C2=O)C[C@@H]2c3cccc4[nH]cc(c34)C[C@H]21 (stereo not given in full)
active: Potency [1] 224 nM

O=C(O)c1ccnc2cc(C(OCCN3CCC(F)(F)CC3)c3ccccc3Cl)[nH]c12 (stereo not given)
inactive: Potency [2]

Cc1ccc(-n2nccn2)c(C(=O)N2CCN(c3nc4cc(Cl)ccc4o3)CC[C@H]2C)c1
inactive: Potency [2]

C[C@]12CC[C@H]3[C@@H](CCC4=CC(=O)CC[C@@]43C)[C@@H]1CC[C@@H]2O
inactive: Potency (CP191) | Potency (CP291) | Potency (DIV17) | Potency (Dd2) | Potency (GB4) | Potency (HB3) | Potency (ICS) | Potency (P93_24) | Potency (PC26) | Potency (TAB113) | Potency (TAB165)

c1ccc(-c2ccccc2)cc1
inactive: activation [3] -1.76% and -0.536% | Potency [4]

CC(C)(C)OO
inactive: activation [3] -8.84% | Potency [4]

C[C@@]12CCC(=O)C=C1C=C[C@H]1[C@H]3CC[C@](O)(CCC(=O)O)[C@]3(C)CC[C@@H]12
inactive: Potency [5] > 20.6 µM | Potency (ATS95) | Potency (CP191) | Potency (CP215) | Potency (CP291) | Potency (Dd2)
active: Potency (ICS) 3.55 µM | Potency (W2) 5.73 µM

CO[C@@H](C)[C@](O)(C(=O)OCC1=CCN2CC[C@@H](O)[C@H]12)C(C)C
inactive: Potency [5] > 20.6 µM | Potency [6]

CN(C)[C@@H]1C(=O)C(C(N)=O)=C(O)[C@]2(O)C(=O)C3=C(O)c4c(O)ccc(Cl)c4[C@](C)(O)[C@H]3C[C@@H]12
inactive: Potency [5] > 20.6 µM | Potency [6] | Potency (ATS95) | Potency (CP215) | Potency (DIV17) | Potency (GB4) | Potency (HB3) | Potency (P93_24) | Potency (PC26) | Potency (TAB113) | Potency (TAB165) | Potency (W2)
